# Data: PMC7862700, “An all-to-all approach to the identification of sequence-specific readers for epigenetic DNA modifications on cytosine”
# Experiments:
# Experiment in all cases: DAPPL (digital affinity profiling via proximity ligation, sequencing); 10 mM Tris-HCl pH 7.5, 50 mM NaCl, 1 mM DTT, 4% glycerol, room temperature, 30 min; GST-TFs on glutathione beads, 16-mer random dsDNA library, 0.1% formaldehyde crosslink after washing; high values mean tight binding
# Conditions in all cases: protein: recombinant; tags: N-terminal GST; dsDNA, one strand shown
# FLI1 = target: T1, FLI1 (Homo sapiens, UniProt Q01543 1-452)
# T1 sequence: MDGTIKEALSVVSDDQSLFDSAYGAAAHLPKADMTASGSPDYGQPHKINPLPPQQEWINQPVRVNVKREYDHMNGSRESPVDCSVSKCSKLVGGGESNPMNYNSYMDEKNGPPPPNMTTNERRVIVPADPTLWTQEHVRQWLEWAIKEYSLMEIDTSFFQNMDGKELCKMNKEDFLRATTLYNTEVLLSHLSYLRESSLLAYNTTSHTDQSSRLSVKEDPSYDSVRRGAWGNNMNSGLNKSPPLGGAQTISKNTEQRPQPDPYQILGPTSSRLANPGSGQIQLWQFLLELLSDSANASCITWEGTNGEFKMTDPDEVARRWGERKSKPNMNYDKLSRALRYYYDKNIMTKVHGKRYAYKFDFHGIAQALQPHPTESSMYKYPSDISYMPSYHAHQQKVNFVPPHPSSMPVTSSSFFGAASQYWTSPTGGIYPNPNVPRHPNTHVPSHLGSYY
# In short: (§1)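 Binding signal is given per hexamer as its read frequency for a factor divided by its frequency in the tag-only sample. GST-fused human transcription factors were expressed in yeast, captured on glutathione beads, barcoded with DNA and pooled with that sample, then incubated with 200 nmole of a 16-mer random double-stranded DNA library in Tris/NaCl/DTT/glycerol buffer for 30 min at room temperature. The pools were then washed, crosslinked, proximity-ligated, amplified by PCR and sequenced on an Illumina NextSeq500.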
# ELK1 = target: T2, ELK1 (Homo sapiens, UniProt P19419 1-428)
# T2 sequence: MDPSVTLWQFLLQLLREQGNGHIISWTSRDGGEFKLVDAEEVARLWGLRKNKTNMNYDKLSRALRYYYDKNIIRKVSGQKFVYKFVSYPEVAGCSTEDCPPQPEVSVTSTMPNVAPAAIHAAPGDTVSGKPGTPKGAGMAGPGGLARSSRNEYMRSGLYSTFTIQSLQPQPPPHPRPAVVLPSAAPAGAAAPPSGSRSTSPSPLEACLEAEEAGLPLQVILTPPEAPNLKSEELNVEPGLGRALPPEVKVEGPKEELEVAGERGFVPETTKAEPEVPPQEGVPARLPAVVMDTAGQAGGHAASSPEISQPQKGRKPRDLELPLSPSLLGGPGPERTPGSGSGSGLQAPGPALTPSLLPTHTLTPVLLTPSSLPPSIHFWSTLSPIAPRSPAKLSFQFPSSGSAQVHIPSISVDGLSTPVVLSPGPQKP
# In short: as §1
# GABPA = target: T3, GABPA (Homo sapiens, UniProt Q06546 1-454)
# T3 sequence: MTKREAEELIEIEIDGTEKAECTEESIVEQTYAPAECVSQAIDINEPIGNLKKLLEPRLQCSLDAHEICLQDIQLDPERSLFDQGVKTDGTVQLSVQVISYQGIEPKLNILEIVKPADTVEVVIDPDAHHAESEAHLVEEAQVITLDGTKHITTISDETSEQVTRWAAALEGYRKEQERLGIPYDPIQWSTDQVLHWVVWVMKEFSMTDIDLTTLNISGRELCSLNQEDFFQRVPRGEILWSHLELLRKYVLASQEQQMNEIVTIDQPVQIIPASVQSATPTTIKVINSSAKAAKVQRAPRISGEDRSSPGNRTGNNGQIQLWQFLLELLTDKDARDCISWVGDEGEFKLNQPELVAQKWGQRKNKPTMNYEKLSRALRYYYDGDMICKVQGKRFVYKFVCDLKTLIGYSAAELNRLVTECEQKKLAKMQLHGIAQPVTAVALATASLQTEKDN
# In short: as §1
# ERG = target: T4, ERG (Homo sapiens, UniProt P11308 1-479)
# T4 sequence: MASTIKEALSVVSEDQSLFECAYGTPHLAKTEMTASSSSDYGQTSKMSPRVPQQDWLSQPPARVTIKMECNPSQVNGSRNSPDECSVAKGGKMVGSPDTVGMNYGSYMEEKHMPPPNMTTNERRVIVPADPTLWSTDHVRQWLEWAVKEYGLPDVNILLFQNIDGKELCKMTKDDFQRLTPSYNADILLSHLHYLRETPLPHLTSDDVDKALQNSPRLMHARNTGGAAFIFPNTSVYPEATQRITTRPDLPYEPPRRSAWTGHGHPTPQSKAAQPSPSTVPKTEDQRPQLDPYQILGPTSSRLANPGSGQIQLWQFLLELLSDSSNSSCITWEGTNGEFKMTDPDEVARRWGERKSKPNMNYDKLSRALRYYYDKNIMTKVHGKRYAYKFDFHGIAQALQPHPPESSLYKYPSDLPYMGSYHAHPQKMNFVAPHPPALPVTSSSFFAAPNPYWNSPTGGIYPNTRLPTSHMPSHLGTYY
# In short: as §1
# ELF1 = ELF1 (Homo sapiens, UniProt P32519 1-619)
# In short: as §1
# EHF = target: T5, EHF (Homo sapiens, UniProt Q9NZC4 1-300)
# T5 sequence: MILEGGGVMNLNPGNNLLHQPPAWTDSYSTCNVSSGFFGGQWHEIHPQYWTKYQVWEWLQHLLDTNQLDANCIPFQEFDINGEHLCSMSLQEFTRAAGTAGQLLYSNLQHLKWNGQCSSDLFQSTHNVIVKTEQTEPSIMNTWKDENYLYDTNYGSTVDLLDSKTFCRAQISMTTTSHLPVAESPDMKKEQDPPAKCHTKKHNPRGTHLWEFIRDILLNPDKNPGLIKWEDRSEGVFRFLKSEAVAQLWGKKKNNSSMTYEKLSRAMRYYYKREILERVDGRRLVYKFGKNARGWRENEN
# In short: as §1
# SPI1 = SPI1 (Homo sapiens, UniProt P17947 1-270)
# In short: as §1
# SPIB = SPIB (Homo sapiens, UniProt Q01892 1-262)
# In short: as §1
# ELK3 = target: T6, ELK3 (Homo sapiens, UniProt P41970 1-407)
# T6 sequence: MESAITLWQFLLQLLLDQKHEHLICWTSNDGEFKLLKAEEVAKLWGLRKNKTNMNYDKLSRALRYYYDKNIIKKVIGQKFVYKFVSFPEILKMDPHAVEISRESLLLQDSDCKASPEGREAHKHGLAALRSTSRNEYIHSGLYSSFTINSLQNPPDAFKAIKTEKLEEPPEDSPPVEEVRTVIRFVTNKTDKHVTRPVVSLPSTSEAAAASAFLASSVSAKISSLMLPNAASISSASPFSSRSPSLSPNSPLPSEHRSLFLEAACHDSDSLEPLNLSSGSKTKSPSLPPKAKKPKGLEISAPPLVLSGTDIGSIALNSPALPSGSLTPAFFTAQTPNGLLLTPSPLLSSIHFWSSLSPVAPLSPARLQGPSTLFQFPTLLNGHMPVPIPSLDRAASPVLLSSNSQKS
# In short: as §1
# ELF1, sequence (P32519 whole entry): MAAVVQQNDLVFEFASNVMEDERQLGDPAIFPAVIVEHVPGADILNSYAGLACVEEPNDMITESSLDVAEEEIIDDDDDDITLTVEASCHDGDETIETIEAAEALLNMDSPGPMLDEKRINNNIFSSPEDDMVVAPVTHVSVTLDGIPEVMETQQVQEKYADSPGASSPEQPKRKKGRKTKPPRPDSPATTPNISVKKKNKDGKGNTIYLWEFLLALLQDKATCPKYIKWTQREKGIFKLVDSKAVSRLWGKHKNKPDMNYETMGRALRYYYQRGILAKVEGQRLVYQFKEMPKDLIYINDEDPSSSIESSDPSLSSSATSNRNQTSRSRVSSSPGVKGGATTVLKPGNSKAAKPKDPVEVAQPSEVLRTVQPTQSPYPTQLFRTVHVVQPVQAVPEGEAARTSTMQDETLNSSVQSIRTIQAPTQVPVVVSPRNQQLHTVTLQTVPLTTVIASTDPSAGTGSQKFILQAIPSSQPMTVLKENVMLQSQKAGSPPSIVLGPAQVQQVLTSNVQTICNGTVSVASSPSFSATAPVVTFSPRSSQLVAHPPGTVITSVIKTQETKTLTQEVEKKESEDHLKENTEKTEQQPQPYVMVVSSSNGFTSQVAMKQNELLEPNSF
# SPIB, sequence (Q01892 whole entry): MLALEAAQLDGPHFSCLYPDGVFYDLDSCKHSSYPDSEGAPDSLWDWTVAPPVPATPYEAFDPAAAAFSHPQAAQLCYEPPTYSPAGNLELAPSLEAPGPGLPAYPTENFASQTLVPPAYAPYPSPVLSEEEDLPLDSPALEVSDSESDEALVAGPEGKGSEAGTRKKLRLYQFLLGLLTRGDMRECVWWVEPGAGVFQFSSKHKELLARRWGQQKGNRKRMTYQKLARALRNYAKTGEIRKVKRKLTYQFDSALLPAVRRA
Sequence,binding signal (FLI1),binding signal (ELK1),binding signal (GABPA),binding signal (ERG),binding signal (ELF1),binding signal (EHF),binding signal (SPI1),binding signal (SPIB),binding signal (ELK3)
ACTGCA,"1.1 fold enrichment (6-mer frequency, TF over GST control)","1.17 fold enrichment (6-mer frequency, TF over GST control)","1.05 fold enrichment (6-mer frequency, TF over GST control)","1.09 fold enrichment (6-mer frequency, TF over GST control)","1.19 fold enrichment (6-mer frequency, TF over GST control)","1.12 fold enrichment (6-mer frequency, TF over GST control)","1.27 fold enrichment (6-mer frequency, TF over GST control)","1.15 fold enrichment (6-mer frequency, TF over GST control)","1.11 fold enrichment (6-mer frequency, TF over GST control)"
CTCGCG,"1.47 fold enrichment (6-mer frequency, TF over GST control)","1.35 fold enrichment (6-mer frequency, TF over GST control)","1.55 fold enrichment (6-mer frequency, TF over GST control)","1.42 fold enrichment (6-mer frequency, TF over GST control)","1.41 fold enrichment (6-mer frequency, TF over GST control)","1.32 fold enrichment (6-mer frequency, TF over GST control)","1.39 fold enrichment (6-mer frequency, TF over GST control)","1.45 fold enrichment (6-mer frequency, TF over GST control)","1.34 fold enrichment (6-mer frequency, TF over GST control)"
ACCTTC,"1.8 fold enrichment (6-mer frequency, TF over GST control)","1.94 fold enrichment (6-mer frequency, TF over GST control)","1.79 fold enrichment (6-mer frequency, TF over GST control)","2.03 fold enrichment (6-mer frequency, TF over GST control)","1.92 fold enrichment (6-mer frequency, TF over GST control)","2.02 fold enrichment (6-mer frequency, TF over GST control)","1.75 fold enrichment (6-mer frequency, TF over GST control)","1.95 fold enrichment (6-mer frequency, TF over GST control)","1.8 fold enrichment (6-mer frequency, TF over GST control)"
TACGTC,"1.19 fold enrichment (6-mer frequency, TF over GST control)","1.16 fold enrichment (6-mer frequency, TF over GST control)","1.13 fold enrichment (6-mer frequency, TF over GST control)","1.16 fold enrichment (6-mer frequency, TF over GST control)","1.13 fold enrichment (6-mer frequency, TF over GST control)","1.25 fold enrichment (6-mer frequency, TF over GST control)","1.12 fold enrichment (6-mer frequency, TF over GST control)","1.31 fold enrichment (6-mer frequency, TF over GST control)","1.21 fold enrichment (6-mer frequency, TF over GST control)"
TCACCC,"1.23 fold enrichment (6-mer frequency, TF over GST control)","1.23 fold enrichment (6-mer frequency, TF over GST control)","1.21 fold enrichment (6-mer frequency, TF over GST control)","1.13 fold enrichment (6-mer frequency, TF over GST control)","1.2 fold enrichment (6-mer frequency, TF over GST control)","1.06 fold enrichment (6-mer frequency, TF over GST control)","1.12 fold enrichment (6-mer frequency, TF over GST control)","1.2 fold enrichment (6-mer frequency, TF over GST control)","1.15 fold enrichment (6-mer frequency, TF over GST control)"
CTTGTT,"1.2 fold enrichment (6-mer frequency, TF over GST control)","1.18 fold enrichment (6-mer frequency, TF over GST control)","1.15 fold enrichment (6-mer frequency, TF over GST control)","1.26 fold enrichment (6-mer frequency, TF over GST control)","1.21 fold enrichment (6-mer frequency, TF over GST control)","1.31 fold enrichment (6-mer frequency, TF over GST control)","1.25 fold enrichment (6-mer frequency, TF over GST control)","1.29 fold enrichment (6-mer frequency, TF over GST control)","1.3 fold enrichment (6-mer frequency, TF over GST control)"
ATGATT,"1.22 fold enrichment (6-mer frequency, TF over GST control)","1.25 fold enrichment (6-mer frequency, TF over GST control)","1.37 fold enrichment (6-mer frequency, TF over GST control)","1.21 fold enrichment (6-mer frequency, TF over GST control)","1.21 fold enrichment (6-mer frequency, TF over GST control)","1.22 fold enrichment (6-mer frequency, TF over GST control)","1.17 fold enrichment (6-mer frequency, TF over GST control)","1.22 fold enrichment (6-mer frequency, TF over GST control)","1.09 fold enrichment (6-mer frequency, TF over GST control)"
ACATTG,"1.24 fold enrichment (6-mer frequency, TF over GST control)","1.11 fold enrichment (6-mer frequency, TF over GST control)","1.17 fold enrichment (6-mer frequency, TF over GST control)","1.07 fold enrichment (6-mer frequency, TF over GST control)","1.13 fold enrichment (6-mer frequency, TF over GST control)","1.17 fold enrichment (6-mer frequency, TF over GST control)","1.04 fold enrichment (6-mer frequency, TF over GST control)","1.16 fold enrichment (6-mer frequency, TF over GST control)","1.11 fold enrichment (6-mer frequency, TF over GST control)"
